The record followed here is PubChem BioAssay AID602252 (Broad Institute, 2012).

About 2,700 (0.9%) of roughly 300,000 compounds were called active.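 The calls were made as follows: active = mean inhibition of at least 30% with at least half of replicates also reaching 30%; inconclusive = no clear call, values can overlap the other calls; inactive = the rest.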 Many of the other results were omitted from the sample, so actives are more common in it than they were.

This experiment deals with Golgi-associated PDZ and coiled-coil motif-containing protein (Homo sapiens) (UniProt Q9HD26). In words: blockade of CAL PDZ-reporter peptide interaction – biochemical, fluorescence polarization, untagged CAL PDZ, HTS, primary screen (AID 602252).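 Also: 0% = DMSO neutral control and 100% = excess unlabeled competitor peptide PRC23.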 The conditions noted are these: purified CAL PDZ, TMR-peptide fluorescence polarization, 1 h; at 24.9 µM; stronger effect = higher value. On the technique in general: In fluorescence polarisation assays a small probe gives low polarisation when free and higher when bound to something large.
As for `COc1ccc(C(=O)Nc2cccc(/C=C(/CCC(=O)O)c3nc4ccccc4s3)c2)cc1`, the inhibition is -1.62% (inactive).
In the case of `CC(C)Cc1nnc(NC(=O)CCc2ccccc2)s1`, the inhibition is -1.93% (inactive).
As for `CC(=O)Nc1ccc(S(=O)(=O)Nc2ccc(N3CCCCC3)cc2)cc1`, the figure is -0.222% (inactive).
As for `CCOC(=O)CSc1nnc(NC(=O)c2cccc(S(=O)(=O)N3CCCCC3)c2)s1`, the figure is -0.488% (inactive).
With `O=C(N[C@@H]1C/C=C\C[C@@H](CC(=O)N(CCO)Cc2ccccc2)C(=O)N[C@H](Cc2ccccc2)COC1=O)OCC1c2ccccc2-c2ccccc21` the figure was 14.1% (inactive); with `COC(=O)c1ccc(/C=C/c2c(-c3ccc(OC)cc3)sc3ccccc23)cc1`, 0.974% (inactive).
Turning to `CN(c1ccccc1)S(=O)(=O)c1ccc(NC(=O)COc2ccccc2)cc1`, the inhibition is -1.05% (inactive).
With `CN1c2ccc(C=O)c3c(C=O)ccc(c23)N(C)C1(C)C` the figure was 67% (active).
Regarding `Fc1ccccc1-c1cc2cc3c(cc2cn1)OCO3`, the inhibition was -3.15% (inactive).
In the case of `O=C(N/N=C/c1ccc(OCc2ccccc2)cc1)c1ccc(O)cc1`, the inhibition was 83.5% (active).
As for `Cc1cc2c(cc1C)NC1(C[C@H]3CCC(=O)N4CC[C@@H](C1)[C@@H]34)C(=NC(C)(C)CC(C)(C)C)N2` (some centres undefined), the figure is -3.52% (inactive); as for `CCCCCCCCNS(=O)(=O)CCNC1CCCCC1`, 0.068% (inactive).
As for `CCN(CC(=O)NCc1ccco1)S(=O)(=O)c1ccc(F)cc1`, the figure is -5.17% (inactive); as for `O=C(O)c1ccc(NN=CC2=C(N3CCOCC3)/C(=C/c3ccccc3)CC2)cc1`, -3.09% (inactive); as for `COc1ccccc1CNC(=O)C1CCN(S(=O)(=O)c2ccc3c(c2)OCCO3)CC1`, 80.2% (active).
Take `COc1cccc(/C=C/c2ccc3ccccc3n2)c1OC(C)=O`: the inhibition was -0.936% (inactive).
Take `COc1ccc(N2CCN(C(CNS(=O)(=O)c3ccc(C)cc3)c3ccccc3)CC2)cc1` (centres undefined): the inhibition is -2.12% (inactive).
As for `NC(=O)CSc1nnc(NC(=O)c2ccc3ccccc3c2)s1`, the figure is -4.05% (inactive).
As to `Cc1sc2ncnc(N3CCC(C(=O)Nc4ccc(F)cc4Cl)CC3)c2c1C`, the inhibition is -2.24% (inactive).
For the molecule `CSc1ccccc1NC(=O)c1cc(Cl)sc1Cl`, the inhibition is 35% (active).
With `COc1ccc(-c2nc3cc(C)ccn3c2NC2CCCCC2)cc1SC1CCCCC1` the figure was -0.092% (inactive); with `CN(C(=O)c1cccc(NC(=O)C2CCN(C(=O)OC(C)(C)C)CC2)c1)C1CCC1`, -3.04% (inactive); with `O=C(CSc1nnc(CN2CCCC2)n1-c1ccc(F)cc1)c1ccc2c(c1)OCO2`, -2.04% (inactive).
With `CCCCc1nnc(NC(=O)CS(=O)(=O)Cc2ccccc2)s1` the figure was 30.2% (active); with `CN1CCN(S(=O)(=O)c2ccc(N3CCN(c4ccccc4O)CC3)c([N+](=O)[O-])c2)CC1`, -6.2% (inactive).
As for `C=CCN1C=C(C(=O)c2ccccc2)C(=O)CC1`, the figure is 6.82% (inactive).
As to `Cc1ccc(S(=O)(=O)N(C)c2ccc(OCC(=O)NC3=NCCS3)cc2)cc1`, the inhibition is -1.61% (inactive).
With `CCOC(=O)Cc1csc(NC(=O)COc2ccc3c(C)cc(=O)oc3c2)n1` the figure was -3.4% (inactive).
For `C/C(=C\c1ccco1)CN1CCC(N2CCC(C(=O)N3CCOCC3)CC2)CC1`, the inhibition was 5.25% (inactive).
With `CCCCn1c(=S)[nH]c2ccccc2c1=O` the figure was -2.2% (inactive); with `CN(Cc1ccccc1)C(=O)COc1ccccc1`, 34.5% (active); with `C=CC(=O)Nc1ccc(Nc2ccnc(Nc3ccc(N4CCN(C)CC4)cc3)n2)cc1`, -0.863% (inactive).
For `O=C(COC(=O)CNC(=O)c1ccccc1F)NCC(F)(F)F`, the inhibition is -0.464% (inactive).
For `CC(C)(C)S(=O)(=O)N1Cc2cc(CO)cc(CCO)c2[C@H]1CCO`, the inhibition is -1.94% (inactive).
With `CCCCCC1CC(COc2ccccc2)OC1=O` (centres undefined) the figure was 8.53% (inactive); with `O=C(NCc1ccccc1)c1cccc(NC(=O)C2CCCCC2)c1`, -1.61% (inactive); with `CC(C)n1cnc2c(NCc3ccccc3)cc(OCC3CCN(C)CC3)cc21`, 3.01% (inactive).
As for `CC(C)c1ccc(C=NNc2ccc([N+](=O)[O-])cn2)cc1`, the figure is -3.5% (inactive); as for `COc1ccc2[nH]c3c(c2c1)CCN1C(=O)C(CC(=O)NCCc2ccccn2)C[C@H](C(=O)N2CCOCC2)[C@@]31C` (some centres undefined), -8.9% (inactive); as for `Cc1cc(N/N=C/c2ccccc2F)c2ccccc2n1`, 30.5% (active).
As for `CCOc1ccc(NC(=O)C2CC(=O)N=C(N)S2)cc1` (centres undefined), the figure is -0.069% (inactive).
Consider `CCOC(=O)c1sc2nc(CSc3ccccc3)[nH]c(=O)c2c1C`, for which the inhibition is 82.4% (active).
As for `Cc1cc([N+](=O)[O-])ccc1NS(=O)(=O)c1ccccc1`, the figure is 2.21% (inactive); as for `CSc1ncnc2c1ncn2CC(=O)C1CCC2C3CCC4=CC(=O)CCC4(C)C3CCC12C` (centres undefined), 2.07% (inactive); as for `Cn1cccc1/C=C1\SC(=S)N(NC(=O)c2ccc(Cl)cc2)C1=O`, 64.1% (active).
With `O=C1/C(=C\c2ccc(O)cc2)CCC1CNc1ccc(Cl)cc1` (centres undefined) the figure was -2.09% (inactive); with `O=S(=O)(Nc1ccc2ccccc2c1)N1CCCCC1`, -5.99% (inactive).
As for `CN(C)C(=S)N=c1ssc(=S)n1Cc1ccco1`, the figure is -2.26% (inactive).
Turning to `O=C(NC1CCCCC1)N1CCc2[nH]c3ccccc3c2C1`, the inhibition was 73.4% (active).
With `CC12CCCCC1=CC(=O)CC2` (centres undefined) the figure was 28.3% (inactive); with `CC(=O)OC1CCC2(C)C(=CCC3C4CC(=O)N(O)C(=O)C4(C)CCC32)C1` (centres undefined), -3.51% (inactive).
As for `COc1cc(/C=N/N2CCN(c3ccccc3)CC2)ccc1OC(C)=O`, the figure is 4.07% (inactive); as for `O=C(NCc1cccs1)C1CCN(S(=O)(=O)c2ccc3c(c2)OCCO3)CC1`, -6.83% (inactive); as for `CCCCn1c(=S)[nH]c2cc(S(=O)(=O)N3CCCCC3)ccc21`, 1.64% (active).
For `CSCCC(NS(=O)(=O)c1ccc(C)cc1)C(=O)N1CCCC1` (centres undefined), the inhibition is 68.8% (active).
In the case of `COc1cc(O)c2c(=O)c3c(O)c(O)ccc3oc2c1OC`, the inhibition was -1.48% (inactive).
As for `O=C(NCCc1ccccc1)c1cccc(NC(=O)c2ccccc2)c1`, the figure is -3.44% (inactive).
Turning to `CN(C(=O)c1cccc(NC(=O)Cc2ccc(NC(=O)C3CCCN(C(=O)C4CCCC4)C3)cc2)c1)C1CCC1` (centres undefined), the inhibition was 4.34% (inactive).
As for `COc1ccc(C(=O)NCc2nnc(SCC(=O)Nc3cccc(OC)c3)o2)cc1`, the figure is -4.41% (inactive).
Take `CCC(CO)Oc1cc(NCc2ccccc2)c2ncn(C3CCCC3)c2c1` (centres undefined): the inhibition is 2.05% (inactive).
With `CSc1ccccc1NC(=O)c1cnc2sc(C)cn2c1=O` the figure was -2.14% (inactive); with `O=C(CCC1CCCN(Cc2ccc(O)c(Cl)c2)C1)NCc1ccccc1F` (centres undefined), -4.54% (inactive); with `Cc1cc(=O)oc2cc(OCC(=O)Nc3nnc(C4CC4)s3)ccc12`, 51.4% (active).
With `COc1ccc(C(=O)OCc2cc(=O)n3ccsc3n2)cc1F` the figure was -3.31% (inactive); with `Oc1ccc(-c2[nH]ncc2-c2nc3ccccc3s2)c(O)c1`, -4.79% (inactive).
As for `CC[C@]12c3[nH]c4cc(CCC(=O)N(C)C)ccc4c3CCN1C(=O)[C@@H](CC(=O)NCC13CC4CC(CC(C4)C1)C3)C[C@@H]2C(=O)N1CCN(C(=O)C2CC2)CC1`, the figure is 5.74% (inactive); as for `OC(COc1ccccc1)CN1CCN(c2cccc(Cl)c2)CC1` (centres undefined), -5.9% (inactive).
Regarding `Cc1ccc(S(=O)(=O)NCCC(c2ccccc2)c2ccccc2)cc1C(=O)O`, the inhibition is 3.3% (inactive).
As for `O=C1N[C@@H](c2ccccc2)COC(=O)[C@H](Cc2ccc(F)cc2)C/C=C\C[C@@H]1CC(=O)N(CCO)Cc1ccccc1`, the figure is 2.21% (inactive); as for `Cc1nn(-c2ccc(F)cc2)c(Cl)c1/C=C(/CCC(=O)O)c1nc2ccccc2s1`, -3.19% (inactive); as for `Oc1ccc(-c2nc3ccccc3nc2-c2ccc(O)cc2O)c(O)c1`, 89% (active).
With `O=C(c1ccc2c(c1)C(=O)N(Cc1ccncc1)C2=O)N1CCN(S(=O)(=O)c2ccc(OC(F)(F)F)cc2)CC1` the figure was -4.84% (inactive).
For `Cc1ccc(NC(=O)c2ccc(Cl)nc2)cc1S(=O)(=O)N1CCOCC1`, the inhibition was -1.23% (inactive).
On to `Cc1ccc(C2(C)NC(=O)N(CC(=O)N3CC(=O)Nc4ccccc43)C2=O)cc1` (centres undefined), for which the inhibition is -3.12% (inactive).
As for `O=[N+]([O-])c1ccc(NS(=O)(=O)c2ccccc2)c(Cl)c1`, the figure is -10.2% (inactive).
With `C=CCCC(=O)N1C[C@H]2CON(C)[C@H]2C[C@H]1c1cccc(Nc2ccccc2)c1` the figure was 1.45% (inactive); with `CCO[C@H]1OC(C(=O)N2CCOCC2)=C[C@@H](c2ccc3c(c2)OCO3)[C@@H]1CCCO`, 31.2% (active); with `O=C(Nc1cccc(-c2nnc(-c3ccccc3)o2)c1)C1CCCO1` (centres undefined), -1.93% (inactive).
As for `CC(=O)c1ccc(NC(=O)C(C)OC(=O)c2ccc(NS(=O)(=O)c3ccc4[nH]c(=O)[nH]c4c3)cc2)cc1` (centres undefined), the figure is -8.65% (inactive); as for `COc1ccc(CCNc2nc(-c3cccc(NC(C)=O)c3)cs2)cc1OC`, 57.3% (active); as for `CCCC(O)(c1ccccc1)C(c1ccccc1)c1ccccn1` (centres undefined), -2.63% (inactive).
In the case of `O=C(Nc1nnc(SCc2ccccc2Cl)s1)c1cccc([N+](=O)[O-])c1`, the inhibition was -3.54% (inactive).
As for `O=C(NCCC(=O)N1O[C@@H]2C=C[C@H]1C2)OCC1c2ccccc2-c2ccccc21`, the figure is -5.2% (inactive); as for `C[C@H](O)[C@@H]1C(=O)N2CCc3ccc(N4CCOCC4)cc3[C@@H]2C[C@@H]1N(C)C(=O)C(C)(C)C`, -2.27% (inactive); as for `COc1cccc2oc(CCc3ccccc3)cc(=O)c12`, -0.506% (inactive).
With `O=C(Nc1nnc(SCc2c(Cl)cccc2Cl)s1)c1cccc([N+](=O)[O-])c1` the figure was 76.9% (active); with `COc1cc(/C=C2/C(=O)ON=C2C)ccc1OCc1cccc(F)c1`, 40.4% (active); with `CCC1([N+](=O)[O-])COC(c2ccc(C(C)C)cc2)OC1` (centres undefined), 2.08% (inactive).
With `Cn1cnnc1Sc1ccc(CN2CCN(C3CCCC3)C(CCO)C2)o1` (centres undefined) the figure was 2.66% (inactive).

For orientation: inhibition means the change of the read-out against control, counted positive when it falls.
